Compound activity (PubChem)
Rows were chosen to be rich in hits. Some 5.7% of all compounds tested hit in one or more screens of this group.
DAX1 inh-1 – inhibitors of DAX1 repression of SF-1 activated StAR promoter; HEK293T StAR-luciferase reporter, SF-1/DAX-1 repression relief; inhibition, % at 6.8 µM; 1.1% of 370,000 active;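 active means inhibition above the mean over all tested compounds plus 3 SD, cut at about 3.6% in these data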;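 further: 0% = DAX-1 cells with DMSO and 100% = cells lacking DAX-1 with DMSO; higher inhibition means more luminescence from relief of DAX-1 repression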
hgDAF-12 ag – agonists of H. glycines DAF-12 nuclear receptor; HEK293 GAL4-hgDAF12 UAS-luciferase reporter, agonist luminescence; normalized to butyrate control; activation, % at 6.8 µM; 1.8% of 370,000 active;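 active means activation above a cutoff set at the mean of all screened compounds plus 3 SD, cut at about 10% in these data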;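 further: 0% = DMSO wells and 100% = sodium butyrate wells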
ssDAF-12 act – S. stercoralis DAF-12 activation, primary screen. HEK293 ssDAF-12/GRIP1 lit1-tk-luc reporter, luminescence; % of 3 µM dafachronic acid response. activation, % at 6.8 µM. 1% of 370,000 active. AID 652126;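 active means activation above the mean over all tested compounds plus 3 SD, cut at about 0.9% in these data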;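 further: 0% = DMSO-only wells and 100% = 3 µM delta7-dafachronic acid wells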
hcDAF12 agonist – H. contortus DAF-12 activation, primary screen; HEK293 hcDAF-12 lit1-tk-luc reporter, luminescence; 0% DMSO, 100% Δ7-dafachronic acid; activation, % at 6.8 µM; 1.4% of 370,000 active; AID 652067;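 active means activation above the mean of all tested compounds plus 3 SD, cut at about 5.5% in these data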;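 further: 100% = response to 3 µM Δ7-dafachronic acid high control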
AHR act – human AHR activation. P35869. AHR-responsive luciferase reporter cells, luminescence. activation, % at 5 µM. 2.5% of 320,000 active; in the data active means activation above about 47%;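 further: 0% = vehicle wells and 100% = reference agonist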
DAX1 inh-2 – inhibitors of human orphan nuclear receptor DAX1 (NR0B1) | inhibition, % at 6.75 µM | 0.99% of 340,000 active | P51843 | HEK293 Gal4-DAX1 luciferase reporter, luminescence | AID 504766;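 active means inhibition above the mean over all tested compounds plus 3 SD, cut at about 4.2% in these data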;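 further: 0% = DAX1-transfected cells with DMSO and 100% = empty-vector control cells with DMSO; inhibition shows as a rise in luminescence from relieved DAX1 repression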
Target sequence (P51843 207-470 limits assumed): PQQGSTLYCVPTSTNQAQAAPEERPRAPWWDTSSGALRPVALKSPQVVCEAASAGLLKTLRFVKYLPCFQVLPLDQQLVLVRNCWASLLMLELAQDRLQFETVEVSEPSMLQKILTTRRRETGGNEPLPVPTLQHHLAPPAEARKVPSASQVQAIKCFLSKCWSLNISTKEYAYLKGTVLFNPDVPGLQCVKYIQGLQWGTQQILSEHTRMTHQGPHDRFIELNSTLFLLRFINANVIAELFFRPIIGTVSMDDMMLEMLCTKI
AHR act confirm – human AHR activation, confirmation | shares compounds with AHR act | 87% of 2,300 active | AID 2845 | human cells, AHR-responsive luciferase reporter, luminescence | activation, % at 9 µM; in the data active means activation above about 49%;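 further: HepG2 hepatoma cells carrying a DRE-driven firefly luciferase reporter; 0% = vehicle wells and 100% = reference agonist wells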
PXR act counter – counter-screen for AHR activators: human PXR activators; 88% of 2,300 active; activation, % at 11.6 µM; shares compounds with AHR act; cell-based PXR reporter, luciferase luminescence; in the data active means activation above about 11%;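 further: human hepatoma DPX-2 cells expressing full-length human PXR; 0% = DMSO and 100% = reference agonist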
Target sequence (O75469 whole entry, looked up): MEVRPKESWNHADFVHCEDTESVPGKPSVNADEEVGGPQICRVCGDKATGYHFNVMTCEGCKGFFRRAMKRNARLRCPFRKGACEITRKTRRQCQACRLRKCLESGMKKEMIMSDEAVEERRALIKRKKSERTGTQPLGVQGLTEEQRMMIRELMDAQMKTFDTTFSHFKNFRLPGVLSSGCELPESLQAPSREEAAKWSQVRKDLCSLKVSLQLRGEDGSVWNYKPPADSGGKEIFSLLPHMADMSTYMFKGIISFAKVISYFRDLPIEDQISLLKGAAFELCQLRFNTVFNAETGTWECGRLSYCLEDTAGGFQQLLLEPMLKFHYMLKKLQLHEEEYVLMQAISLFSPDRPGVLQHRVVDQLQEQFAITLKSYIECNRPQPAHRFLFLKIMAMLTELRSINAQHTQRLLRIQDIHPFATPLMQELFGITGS
* marks the source's active call; other numbers are inactive results; x = no result shown.

SMILES	DAX1 inh-1	hgDAF-12 ag	ssDAF-12 act	hcDAF12 agonist	AHR act	DAX1 inh-2	AHR act confirm	PXR act counter
CC(C)C(=O)NNS(=O)(=O)c1ccccc1	-0.2	1.4	-1.3	-0.8	-0.2	-0.6	x	x
COc1ccccc1Nc1nc(N)nc(CSc2nccn2C)n1	-0.2	3.3	-1.2	1.1	37.7	-0.7	x	x
COc1cc2sc3cc(NCc4ccc5c(c4)OCO5)ccc3c(=O)c2cc1OC	0.7	4.2	-1.2	0.3	6.8	0.6	x	x
COc1ccc(N=Nc2c(C)n[nH]c2C)cc1	0.7	5.6	-0.7	0.2	46.9	1.1	x	x
Cc1ccc2nc(SCC(=O)c3ccc(Cl)s3)[nH]c2c1	-0.2	2.7	-1.3	3.4	86.0*	0.3	45.4	45.8*
Cc1noc(C)c1COc1ccccc1C(=O)NNC(=O)c1ccccc1F	0.5	0.2	-0.5	-0.5	91.8*	1.8	116.8*	72.6*
Cc1ccccc1C(=O)N[C@H](C(=O)N1CCC[C@H]1C(=O)NC1CCCC1)c1ccccc1	-1.3	5.4	-1.1	0.6	x	x	x	x
O=C(NNC1CCN(Cc2ccccc2)CC1)c1ccccc1	2.7	10.7*	-0.2	-0.6	x	0.4	x	x
N#Cc1c(SCC(N)=O)nsc1SCc1ccc(Cl)cc1	-0.7	1.6	0.3	2.3	80.1*	1.1	84.2*	36.4*
CC(CN1CCN(C)CC1)OC(=O)c1cccc(F)c1 (stereo not drawn)	-0.1	1.6	-0.8	-2.2	0.8	-0.6	x	x
N#CC1=C(N)Nc2nc3ccccc3n2C1c1ccc(Cl)cc1 (stereo not drawn)	-0.4	-0.9	-1.6	-4.1	98.8*	-0.8	68.7*	48.9*
Cn1c(=O)c2c(nc(/C=C/c3cccc(Cl)c3)n2C)n(C)c1=O	-0.5	1.7	-1.0	-2.2	86.0*	x	54.7*	x
C[C@H]1COc2cc(Br)ccc2S(=O)(=O)N1Cc1cn(Cc2ccc(C(F)(F)F)cc2)nn1	-0.6	3.8	-1.5	-2.3	x	x	x	x
Cc1nn2c(-c3ccc(F)cc3)ccnc2c1Br	0.1	-0.6	-0.7	-1.5	81.5*	1.4	108.8*	25.3*
O=C(Nc1nc2c(Cl)cccc2s1)c1ccc(Br)o1	0.0	3.9	-1.0	1.2	102.1*	0.4	105.5*	66.6*
Cc1nc(N2CCOCC2)[nH]c(=O)c1C	0.2	0.7	-0.6	0.6	-2.5	0.6	x	x
COC(=O)c1cc2c(c3c4cc(C)ccc4n(S(=O)(=O)c4ccc(C)cc4)c13)C(=O)N(Cc1ccccc1OC)C2	-0.2	-0.6	-1.3	-0.3	x	x	x	x
C#CCn1c(O)c(N=NC(=O)CNC(=O)/C=C/c2ccccc2)c2ccccc21	-0.6	-0.8	-0.1	-0.7	91.4*	0.5	106.9*	52.3*
C#CCn1c(O)c(N=NC(=O)CNC(=O)c2cccnc2)c2ccccc21	-0.1	-0.2	-1.2	-1.9	92.5*	-0.1	106.2*	24.5*
CCN1C(=O)C(=O)N(CC(=O)c2cc(C)n(C3CC3)c2C)C1=O	2.2	4.2	-0.4	1.9	0.0	1.0	x	x
COc1ccccc1NC(=O)CSc1nnnn1-c1ccc(F)cc1	-0.1	0.1	-1.1	-1.4	3.2	-1.1	x	x
COc1cc(NC(=O)Cn2cnc(S(=O)(=O)N3CCc4ccccc43)c2)cc(OC)c1OC	1.1	-1.1	-1.8	-1.1	-0.6	-0.4	x	x
O=C(Nc1ccc(Cl)c(C(F)(F)F)c1)c1ccco1	-1.0	-1.4	-1.9	-0.8	81.7*	-2.6	1.4	5.8
Cn1cccc1C(=O)OCc1ccc(C(C)(C)C)cc1	0.6	3.3	-0.8	0.3	-0.6	-0.2	x	x
COc1ccc(C(=O)Nc2ccccc2C(=O)N/N=C/c2ccco2)cc1	1.4	7.5	0.5	4.2	137.4*	-2.4	99.7*	29.2*
SMILES	DAX1 inh-1	hgDAF-12 ag	ssDAF-12 act	hcDAF12 agonist	AHR act	DAX1 inh-2	AHR act confirm	PXR act counter
O=[N+]([O-])c1cccc2ccc(/C=C/c3cccc(Br)c3)nc12	0.7	2.6	-0.9	5.5	175.1*	0.0	120.7*	25.3*
O=C(NCCCN1CCCC1)c1ccc(CS(=O)(=O)c2ccc(Br)cc2)o1	0.9	-2.1	-1.5	1.9	-1.7	0.4	x	x
CCN1Cc2nnn(Cc3ccccc3)c2-c2cc(N3CCCC3)ccc2S1(=O)=O	-0.3	1.1	-1.6	-3.2	x	x	x	x
COc1ccc(C2=NCCn3nc4cc(C(F)(F)F)ccc4c32)cc1	0.1	0.8	-0.8	1.4	79.8*	1.4	69.2*	41.6*
COc1ccc(C(=O)N/C(=C\c2cn(C)c3ccccc23)C(=O)OCCN(C)C)cc1	1.4	0.5	-0.4	1.6	100.3*	3.5	109.2*	93.9*
Cc1cc(C)cc(NC(=O)Nc2ccccc2N2CCCCC2)c1	-0.2	-0.6	-0.9	-0.6	10.6	0.1	x	x
CC1Cc2ccccc2N1C(=O)COc1ccc2c(c1)OCO2 (stereo not drawn)	2.3	1.7	-1.1	2.4	84.0*	1.1	95.0*	65.7*
O=C(Nc1ccc(NC(=O)c2cccs2)cc1Cl)c1ccco1	2.1	3.9	-0.5	-0.8	-6.5	0.8	x	x
CN1CCN(CCCNC(=O)c2ccc(CS(=O)(=O)c3ccc(Br)cc3)o2)CC1	-0.9	0.7	-1.3	-2.6	80.8*	4.3*	6.0	12.1*
COc1ccc2nc(NC(=O)CSc3n[nH]c(N)n3)sc2c1	2.1	1.9	-0.8	1.2	93.6*	0.5	108.3*	21.5*
COc1ccc(C(=O)CN2C(=O)COc3ccccc32)cc1	-0.3	0.7	-1.0	-0.6	-1.0	2.3	x	x
C=CCNc1nc(N)c([N+](=O)[O-])c(Nc2cccc(Cl)c2)n1	-0.3	-3.4	-0.2	-2.7	89.5*	0.2	132.4*	13.2*
CN(C)S(=O)(=O)n1cc(/C=C(\NC(=O)c2ccccc2F)C(=O)N2CCCCC2)c2ccccc21	-0.9	-1.1	-0.9	-1.3	x	0.8	x	x
Cc1cc(NCCCn2ccnc2)n2c(nc3ccccc32)c1C#N	-0.6	-1.4	-1.2	-0.1	103.7*	0.4	79.5*	16.2*
COc1ccc(-c2[nH]ncc2/C=N\NS(=O)(=O)c2ccccc2)cc1OC	-0.3	-0.1	-0.8	-1.9	91.8*	-0.1	33.0	23.9*
Nc1nc(Nc2ccc(Cl)cc2)nc(NCCO)c1[N+](=O)[O-]	-0.6	-0.9	-1.1	1.4	110.9*	x	193.0*	24.6*
Clc1cc2nc(-c3cccnc3Cl)[nH]c2cc1Cl	3.8*	10.9*	1.1*	6.2*	112.7*	4.3*	108.1*	44.8*
CCCN1C(=O)c2cc(C(=O)O)ccc2C1O (stereo not drawn)	0.2	-2.7	-1.0	1.8	2.5	-0.1	x	x
O=C(Nc1cccnc1)Nc1cc(Cl)cc(Cl)c1	0.0	0.9	-2.0	-3.5	113.0*	1.0	61.8*	x
